Screening results as filed in PubChem BioAssay.
D2 PAM-1 – human D2 receptor positive allosteric modulation | P14416 | DiscoveRx D2 beta-arrestin cells, luminescence, 90 min; 100% = 57 uM dopamine signal | potentiation, % (test concentration not listed) | actives 0.23% (n = 360,000) | AID 624464; in the data active means potentiation above about 50%; inconclusive means mostly about 30% to 49%
Target sequence (P14416 whole entry, looked up): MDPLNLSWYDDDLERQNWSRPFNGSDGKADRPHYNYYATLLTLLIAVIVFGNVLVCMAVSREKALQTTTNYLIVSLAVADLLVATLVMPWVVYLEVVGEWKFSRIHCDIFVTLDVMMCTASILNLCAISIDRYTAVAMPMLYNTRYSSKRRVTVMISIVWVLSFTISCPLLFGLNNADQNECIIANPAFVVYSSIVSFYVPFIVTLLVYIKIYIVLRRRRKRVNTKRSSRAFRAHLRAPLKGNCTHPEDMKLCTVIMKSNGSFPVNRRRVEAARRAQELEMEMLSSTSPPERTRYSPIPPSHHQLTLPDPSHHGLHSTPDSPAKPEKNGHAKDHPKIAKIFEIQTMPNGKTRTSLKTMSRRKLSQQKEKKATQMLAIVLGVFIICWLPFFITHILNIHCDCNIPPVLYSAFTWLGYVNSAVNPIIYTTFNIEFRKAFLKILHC
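PathHunter beta-arrestin assay in DiscoveRx D2 cells. Compounds were added with an EC20 of dopamine (50 nM final) for 90 min at 37 deg C. Luminescence was read 1 h after detection reagent, with 57 uM dopamine as the EC100 control.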
D2 ag-1 – activates the human D2 dopamine receptor | activation, % (no concentration beside the values) | DiscoveRx PathHunter D2 beta-arrestin, luminescence, 90 min; 100% = 57 uM dopamine signal | actives 0.084% (n = 360,000); in the data active means activation above about 40%; inconclusive means between about 15% and that limit
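DiscoveRx PathHunter D2 beta-arrestin cells (2,100/well) attached overnight, then compound-stimulated 90 min at 37 C in HBSS/10 mM HEPES/0.1% Tween-20 buffer; beta-galactosidase complementation read by luminescence after 1 h at ambient temperature. Dopamine 57 uM final (EC100) as control.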
D2 PAM-2 – D2 dopamine receptor (human) potentiation. P14416. HEK293 T-REx D2, calcium flux, EC20 dopamine potentiation. potentiation, % at 10 µM. actives 0.34% (n = 340,000). AID 485347;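 active means potentiation over 3 SD above the plate norm, cut at about 30% in these data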
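Tetracycline-induced HEK293 T-REx cells force-coupled to calcium signalling expressed D2; compounds were pin-added after a 10 s baseline, read kinetically 180 s, then an EC20 dopamine challenge followed with a further 180 s calcium read.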
D2 antagonist – antagonists of human D2 dopamine receptor | actives 2% (n = 340,000) | HEK293 TREx D2 cells, calcium flux, dopamine EC80 | P14416 | inhibition, % at 10 µM | AID 485344; in the data active means inhibition above about 30%; inactive means below that, where a call was filed
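Measurement of antagonist activity uses fluorescent calcium dye in inducible HEK293 T-REx D2 cells: 10 s baseline, compound addition with 180 s read, EC80 dopamine addition with a further 180 s read.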
D2 ag-2 – activates the human D2 dopamine receptor; HEK293 T-REx D2 cells, calcium flux agonist mode; activation, % at 2 µM; AID 485358; P14416; actives 0.53% (n = 340,000);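 active means activation over 3 SD above normal in the single-dose calcium agonist read, cut at about 30% in these data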
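Agonism scored from kinetic calcium signal (1 read/sec, 180 s) following compound pin transfer, after a 10 s baseline. Cells: HEK293 Trex line expressing inducible D2 receptor coupled to calcium, dye-loaded after overnight culture at 30 C.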
Large screens that a line does not name were inactive. Rows were chosen to be rich in hits. Some 2.4% of all compounds tested hit in one or more screens of this group.

CCOC(=O)N1CCN(Cc2cccs2)CC1	D2 ag-1 inconclusive, D2 ag-2 38
Cc1cccc(NC(=O)c2cc(-c3ccc4c(c3)OCCO4)on2)c1	none (no result: D2 PAM-1, D2 ag-1, D2 PAM-2, D2 antagonist)
CC1Cc2ccccc2N1C(=O)C12CCC(C)(C(=O)C1)C2(C)C (stereo not drawn)	D2 antagonist 32 (no result: D2 PAM-2)
CCCCCn1c(Sc2ccccc2)nc2c1c(=O)[nH]c(=O)n2C	D2 antagonist 31
COc1cc(/C=C(\C#N)C(=O)Nc2ccccc2C(=O)O)cc(Cl)c1OC	D2 PAM-2 40
Cc1c(CNC(C)CCc2ccccc2)c(C(=O)O)c(C)n1Cc1ccc(F)cc1Cl (stereo not drawn)	none (no result: D2 PAM-1, D2 ag-1, D2 antagonist, D2 ag-2)
COc1ccccc1C(=O)N1CCN(Cc2nc3cc([N+](=O)[O-])ccc3n2C)CC1	D2 antagonist 36
CCOC(=O)C1CCCN(CC(O)COC(c2ccccc2)c2ccccc2)C1 (stereo not drawn)	D2 antagonist 33 (no result: D2 PAM-2)
CSc1ncc(Cl)c(C(=O)Nc2c(C(=O)c3ccc(C)c(F)c3)oc3ccccc23)n1	none (no result: D2 PAM-1, D2 ag-1, D2 antagonist)
COc1ccccc1C/C(N)=N/OC(=O)c1cccc([N+](=O)[O-])c1	D2 PAM-1 70, D2 ag-1 inconclusive
COc1ccc(C(=O)/C=C/Nc2ccc([N+](=O)[O-])cc2C)cc1OC	D2 antagonist 40
Cn1c(CN2CCCC2)nc2cc(NC(=O)COc3ccccc3)ccc21	D2 antagonist 47
CCC12CCCN3CCc4c(n(c5ccccc45)C(O)(C(=O)OC)C1)C32 (stereo not drawn)	D2 antagonist 51
Cc1ccc(CN2CC34C=CC(O3)C(C(=O)NCc3ccc5c(c3)OCO5)C4C2=O)cc1 (stereo not drawn)	none (no result: D2 PAM-2, D2 antagonist, D2 ag-2)
COc1ccc(-c2nnc(SCCC(=O)O)n2C)cc1OC	D2 antagonist 34
COc1ccccc1N1CCN(CCCNc2cc(=O)n(C)c(=O)n2C)CC1	D2 antagonist 64.1, D2 ag-2 57.9
COc1ccc(-c2oc3ccccc3c(=O)c2OC(=O)c2ccc(C)cc2)cc1	D2 PAM-2 31
Cn1nc(C(F)(F)F)c2cc(C(=O)Nc3ccc(F)cc3F)sc21	none
CCCN(CCC)c1ccc(/C=C/c2ccc3cc(OCC)ccc3n2)cc1	D2 ag-2 38.1
COc1ccc(C2NC(=O)N(C)C3=C2C(=O)N(c2ccc(C)cc2)C3)cc1 (stereo not drawn)	none (no result: D2 PAM-1, D2 ag-1, D2 antagonist)
Cc1ccc(NC(=O)CCc2nnc3ccc(N4CCC(C)CC4)nn23)nc1	D2 antagonist 32
COc1ccc(NC(=O)c2cccs2)cn1	none
COc1ccc(-n2nc([N+](=O)[O-])c(=NCCc3ccccc3)n2O)cc1	D2 PAM-1 131, D2 ag-1 inconclusive
Cc1cccc(N=c2c([N+](=O)[O-])nn(-c3ccc(Cl)cc3)n2O)c1	D2 PAM-1 inconclusive
COc1ccc(CNCc2ccco2)cc1OCc1ccccc1	D2 antagonist 37
Oc1ccc2ccccc2c1CNn1cnnc1	D2 antagonist 33
COc1cccc(COC(=O)c2ccc(-c3nnn(Cc4cccc(OC)c4)n3)cc2)c1	none (no result: D2 PAM-1, D2 ag-1, D2 antagonist)
Cc1cccc(N2CCN(S(=O)(=O)c3ccc4oc(=O)c5ncn(C)c5c4c3)CC2)c1C	none (no result: D2 PAM-1, D2 ag-1, D2 antagonist)
CCN(CC)S(=O)(=O)c1ccc(NC(=O)Cn2c(=O)sc3ccccc32)cc1	D2 antagonist 43.0
Cn1cc(-c2cc3n(n2)CCC(=O)N3CCCC(=O)NCc2ccccc2Cl)c2ccccc21	none (no result: D2 PAM-1, D2 ag-1, D2 antagonist)
Cc1ccccc1NC(=O)NC1CCS(=O)(=O)C1 (stereo not drawn)	none
Cc1ccccc1-n1cc(CNCc2c(C(=O)N(C)C)nc3ccc(Cl)cn23)cn1	none
Cc1ccc(-n2nc3cc(C)c(NC(=O)c4ccc(-c5ccccc5)o4)cc3n2)cc1	none (no result: D2 PAM-1, D2 ag-1, D2 antagonist, D2 ag-2)
Cc1nnc(SC(C)C(=O)NCC2CCCO2)s1 (stereo not drawn)	D2 antagonist 31
COc1ccccc1OCC(O)CN1CCN(C(=O)c2ccccc2)CC1 (stereo not drawn)	D2 ag-2 33
Cc1cc(C)cc(N=c2c([N+](=O)[O-])nn(-c3cccc(Cl)c3)n2O)c1	D2 PAM-1 97
COc1ccc(C(CNC(=O)c2cc3c(s2)CCC(C)C3)N2CCOCC2)cc1 (stereo not drawn)	none
Cc1c(Cl)cccc1NC(=O)CN1CCN(CCO)CC1	D2 antagonist 31
CNS(=O)(=O)c1ccc(N=Cc2c(C)[nH]n(-c3ccc(C)cc3C)c2=O)cc1	D2 antagonist 42
O=C(Cc1ccc2c(c1)CCCC2)Nc1ccc2ccccc2c1	none
COc1ccc(C(CNC(=O)c2cc3ccccc3o2)N2CCCCC2)cc1 (stereo not drawn)	D2 antagonist 67
Fc1ccc(Nc2nc3nonc3nc2Nc2cccc(C(F)(F)F)c2)cc1	none (no result: D2 PAM-1, D2 ag-1, D2 antagonist, D2 ag-2)
Nn1c(SCC(=O)N2CCOCC2)nnc1-c1cccnc1	none (no result: D2 PAM-2, D2 antagonist, D2 ag-2)
COc1ccc(-c2nnc(SCC(=O)NNC(=O)c3ccc(C)cc3)o2)cc1	none
O=C(NCCN1CCN(C(=O)c2ccc(F)cc2)CC1)c1ccc(F)cc1	D2 antagonist 64
COc1cc(OC)cc(C(=O)NC2CCN(CCCOc3ccccc3)CC2)c1	D2 antagonist 47
CN1C(C(=O)NCc2cccc(C(F)(F)F)c2)CC2Cn3c(nc4cc5ccccc5cc43)C21 (stereo not drawn)	D2 antagonist 43
O=C(CCCc1nc(-c2ccccc2)no1)Nc1cccnc1	none (no result: D2 PAM-2, D2 antagonist, D2 ag-2)
Cc1ccc(-c2c(CN3CCN(c4cccc(C)c4C)CC3)csc2C)cc1	none (no result: D2 PAM-1, D2 ag-1, D2 antagonist)
N#C/C(=C\c1ccc(O)c(Br)c1)C(=O)NCc1ccccc1	D2 antagonist 69.4
Cc1ccc(Nc2nc3ccccc3s2)cc1	none
Cn1c(CCN2CCCCC2)nc2cc(NS(=O)(=O)c3ccc(F)cc3)ccc21	D2 antagonist 32
CCc1ccc(C(=O)c2cn(CC(=O)Nc3ccc4c(c3)OCCO4)c3ccc(CC)cc3c2=O)cc1	none (no result: D2 PAM-1, D2 ag-1, D2 antagonist)
CCOC(=O)C1CCCN(C(=O)CSc2ccc(NC(C)=O)cc2)C1 (stereo not drawn)	D2 ag-1 inconclusive, D2 ag-2 34
Cc1ccc(C)c(S(=O)(=O)N2CCN(C(=O)c3ccncc3)CC2)c1	none
Cc1ccc(C)c(OCC(=O)Nc2ccc(S(=O)(=O)Nc3onc(C)c3C)cc2)c1C	none (no result: D2 PAM-1, D2 ag-1, D2 PAM-2, D2 antagonist)
Cc1ccc(S(=O)(=O)CCC(=O)Nc2ccc(Br)cc2C)cc1	none (no result: D2 PAM-1, D2 ag-1, D2 antagonist)
COc1ccc(Cn2c(CCC(=O)Nc3cc(OC)c(OC)c(OC)c3)nc3cccnc32)cc1	none (no result: D2 PAM-1, D2 ag-1, D2 antagonist)
O=C(CCc1ccc(S(=O)(=O)N2CCOCC2)cc1)N/N=C/c1ccc(F)cc1F	none
CN1CCCN(Cc2ccc(Cl)cc2Cl)CC1	D2 antagonist 35
Cc1c(C(=O)N2CCC(C)CC2)c(S(=O)(=O)NCc2ccc(Br)cc2)c(C)n1C	none (no result: D2 PAM-1, D2 ag-1, D2 antagonist)
CNc1c(NC(=O)c2ccc(OC)c(OC)c2)c(=O)oc2ccccc12	none (no result: D2 PAM-1, D2 ag-1, D2 antagonist)
C=CCNC(=O)c1oc2ccc(S(=O)(=O)N3CCCCC3)cc2c1C	none
COc1ccc(/C=C/c2c(-c3ccc(OC)cc3)oc3ccccc23)cc1	none
O=C(NCc1ccccc1Cl)c1ccc(CSCc2ccccc2Cl)o1	none (no result: D2 PAM-1, D2 ag-1, D2 antagonist)
Cc1nc(Cl)sc1C(=O)Nc1ccccc1	none
O=C(COC(=O)c1ccc([N+](=O)[O-])cc1Cl)NCc1ccco1	none
CCOC(=O)COn1c(-n2nc(C)cc2C)nc2ccccc2c1=O	D2 antagonist 32.8
COc1ccccc1C(O)P(=O)(OC(C)C)c1ccc(N(C)C)cc1 (stereo not drawn)	D2 antagonist 31
Nc1[nH]n2c(=O)c3c(nc2c1N=Nc1ccccc1)CCCC3	D2 antagonist 37
